In general, AC50 refers to the concentration at which the activity in the assay is half-maximal.

Experiment [1] can be described thus: Tanguay_ZF_120hpf_DP24: Oregon State University Tanguay Lab 24 Hour Post-fertilization zebrafish Assay for Delayed Development (AID 2284390). A digest of the protocol: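 Scored at 24 hpf as a binary present/absent call of delayed development by brightfield, with dead embryos not assessed. Embryos (5D wild type, chorion removed with pronase at 4 hpf) dosed statically from 6 hpf at 28 C in 0.64% DMSO.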

A short description of experiment [2]: Tanguay_ZF_120hpf_CRAN: Oregon State University Tanguay Lab 120 Hour Post-fertilization zebrafish Assay for Craniofacial Malformation (AID 2284397). A digest of the protocol:
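Scoring of craniofacial malformation as a binary endpoint was done at 120 hpf by brightfield microscopy and was not done in dead embryos. Exposure was static, starting at 6 hpf, in dechorionated wild-type embryos held singly at 28C with 0.64% DMSO final.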

A short description of experiment [3]: Tanguay_ZF_120hpf_AXIS: Oregon State University Tanguay Lab 120 Hour Post-fertilization zebrafish Assay for Axial Malformation (AID 2284398). A digest of the protocol: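 Scoring was binary (present or absent) for body-axis defects, judged by brightfield imaging at 120 hpf in surviving larvae. Exposure was static at 28C from 6 hpf in chorion-free 5D wild-type embryos, with 0.64% DMSO vehicle.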

A short description of experiment [4]: Tanguay_ZF_120hpf_BRN: Oregon State University Tanguay Lab 120 Hour Post-fertilization zebrafish Assay for Brain Region Malformation (AID 2284402). A digest of the protocol: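 Binary brightfield scoring of brain malformation at 120 hpf in 5D wild-type larvae, chorion removed with pronase at 4 hpf. Static exposure began at 6 hpf, 28C, sealed plates, DMSO 0.64% (vol/vol) as vehicle baseline.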

The nature of experiment [5]: Tanguay_ZF_120hpf_TCHR: Oregon State University Tanguay Lab 120 Hour Post-fertilization zebrafish Assay for Touch Responsive (AID 2284403). A digest of the protocol:
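Binary touch-response calls are made at 120 hpf in 5D wild-type zebrafish larvae. These larvae were dechorionated with pronase and exposed singly from 6 hpf in sealed, dark plates at 28 °C with 0.64% DMSO final; dead embryos are excluded.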

The nature of experiment [6]: CCTE_Padilla_ZF_Score.Craniofacial: CCTE's 144 Hour Post-fertilization zebrafish Assay Score for Craniofacial Malformation, Padilla Lab (AID 2284405). The gist of the method:
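Craniofacial defects were scored at 6 dpf by two blinded observers using stereomicroscopy. Exposure of wild-type embryos began at 6–8 hpf in sealed wells of 10% Hanks' solution at 26C, with chemical removed by rinsing at 5 dpf.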

Experiment [7] in a line: CCTE_Padilla_ZF_Score.Edema: CCTE's 144 Hour Post-fertilization zebrafish Assay Score for Edema Malformation, Padilla Lab (AID 2284406). A digest of the protocol: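 Edema scored at 6 dpf by two blinded observers under a stereo microscope, in single outbred wild-type larvae exposed from 6-8 hpf in sealed wells (Hanks', 26C, 14:10 h light) and chemical-free after a 5 dpf rinse.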

Experiment [8] can be described thus: CCTE_Padilla_ZF_Score.Spine: CCTE's 144 Hour Post-fertilization zebrafish Assay Score for Spine Malformation, Padilla Lab (AID 2284407). A digest of the protocol:
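Spine malformation scored at 6 dpf by two independent blinded observers under stereomicroscope, after static sealed exposure from 6–8 hpf at 26C in Hanks' solution with rinse on 5 dpf. Positive-direction fit against DMSO control.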

Experiment [9] can be described thus: CCTE_Padilla_ZF_Score.Swim_bladder: CCTE's 144 Hour Post-fertilization zebrafish Assay Score for Swim Bladder Malformation, Padilla Lab (AID 2284408). A digest of the protocol:
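Swim bladder inflation scored at 6 dpf by two blinded observers under a stereo microscope. Exposure ran from 6–8 hpf in sealed wells of 10% Hanks' at 26C, with rinsing at 5 dpf; DMSO served as baseline.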

Experiment [10] is described as follows: CCTE_Mundy_HCI_iCellGluta_NOG_NeuronCount: CCTE's Neurite Outgrowth Assay in iCellGluta cells for Neuron Count, Mundy Lab (AID 2284340; active means hit-call score of the fitted dose curve at least 0.9, where 1 is the maximum;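 further: cells fixed about 48 h after compound addition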). A digest of the protocol:
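Neuron count read by automated high-content imaging of Hoechst 33342 and betaIII-tubulin/Alexa Fluor-488 labelling in human iPSC glutamatergic neurons. Activity fitted relative to DMSO.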

Experiment [11] is described as follows: CCTE_Mundy_HCI_iCellGluta_NOG_NeuriteCount: CCTE's Neurite Outgrowth Assay in iCellGluta cells for Neurite Count, Mundy Lab (AID 2284342; active means hit-call score of the fitted dose curve at least 0.9, where 1 is the maximum;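 further: chemical exposure about 48 hours starting 2 hours after plating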).
A further experiment concerns SERPINA7 (gene 6906). Put plainly: CCTE_GLTED_hTBG: CCTE's human Thyroxine-binding Globulin (TBG) Inhibition Assay, Great Lakes Toxicology and Ecology Division (GLTED) Lab (AID 2284343; active means hit-call score of the fitted dose curve at least 0.9, where 1 is the maximum;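 further: active chemicals lower fluorescence versus DMSO baseline by displacing probe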). A digest of the protocol: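 Human thyroxine-binding globulin was exposed to each chemical for 2 hours, during which the ANSA probe could be displaced. Fluorescence was then measured at 380/475 nm, and loss of signal was analysed relative to DMSO.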

The nature of experiment [12]: IUF_NPC1_cytotoxicity_72hr: Cytotoxicity Assessment at 72 hours in the Leibniz Research Institute for Environmental Medicine (IUF) Neural Progenitor Cell Proliferation Assay (NPC1) (AID 2284332; active means hit-call score of the fitted dose curve at least 0.9, where 1 is the maximum;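 further: rising LDH signal means more cytotoxicity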). The gist of the method: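 Membrane-integrity loss is scored from LDH released into the medium, detected as resorufin fluorescence, with activity fitted upward relative to baseline. Test material stays on human fetal-derived progenitor spheres for 72 h.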

The nature of experiment [13]: TAMU_PeakParms_SingleDonor1434_Asystole: Texas A&M University (TAMU) 1.5-hr Human Induced Pluripotent Stem Cell (iPSC)-derived Cardiomyocytes Calcium (Ca+2) Flux Assay for Cardiotoxicity: Asystole (quiescence of beating) (AID 2284328; active means hit-call score of the fitted dose curve at least 0.9, where 1 is the maximum). A digest of the protocol:
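Average Ca2+-flux peak frequency (beats/s) was recorded in single-donor iPSC-derived cardiomyocytes after 90 min exposure (0.2–100 uM final, 0.5% DMSO). Asystole POD set as EC95 against DMSO, no preprocessing.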

Records with an inconclusive call do not appear. Active and inactive are the calls of the source. How the source made its calls, unless noted: active means hit-call score of the fitted dose curve at least 0.9, where 1 is the maximum; inactive means score below 0.9.

As to `OCC(F)(F)OC(F)(F)C(F)(F)OC(F)(F)CO`, the call in [1], in experiment [2], in experiment [3], in experiment [4], in [5] and in experiment [6] was inactive. In addition, the result in experiment [7], in experiment [8] and in experiment [9] was inactive.
For `OCC(F)(F)OC(F)(F)C(F)(F)OC(F)(F)C(F)(F)OC(F)(F)F`, the compound was classed as inactive in experiment [10], in experiment [11], in [1], in experiment [2], in [3] and in [4]. For the same compound, the result in experiment [5] and in [8] was inactive. Also, the AC50 in experiment [6] was 20.2 µM (active); in [7] it was 73.7 µM (active); in experiment [9], 27.5 µM (active).
`c1ccc(OP(Oc2ccccc2)Oc2ccccc2)cc1`: the result in the experiment on SERPINA7 (gene 6906) was inactive.
As to `O=C(O)C=CC(F)(C(F)(F)F)C(F)(F)F`, the call in experiment [10], in experiment [11], in [1], in experiment [2], in [3] and in experiment [4] was inactive. Also, the compound was classed as inactive in experiment [5], in experiment [6], in experiment [7], in experiment [8] and in experiment [9].
As to `CCC(C)(C)c1ccc(O)cc1`, in the experiment on SERPINA7 (gene 6906), the AC50 was 50 µM (active).
For `COC(=O)C(F)(F)C(F)(F)OC(F)(C(F)(F)F)C(F)(F)OC(F)=C(F)F` (centres undefined), the AC50 in the experiment on SERPINA7 (gene 6906) is 22.3 µM (active). The call in experiment [1], in experiment [2], in [3], in experiment [4], in [5] and in [6] was inactive. Further, the outcome in experiment [7], in [8] and in experiment [9] was inactive.
For `CCCN(CCC)c1c([N+](=O)[O-])cc(C(C)C)cc1[N+](=O)[O-]`, in the experiment on SERPINA7 (gene 6906), the AC50 is 11.7 µM (active).
Regarding `CCCCOCCOP(=O)(OCCOCCCC)OCCOCCCC`, the compound was classed as inactive in experiment [12].
In the case of `O=C(O)C(F)(F)C(F)(F)C(=O)O`, the outcome in experiment [1], in [2], in experiment [3], in experiment [4], in experiment [5] and in experiment [6] was inactive. In addition, the compound was classed as inactive in experiment [7], in experiment [8] and in experiment [9].
Turning to `CCCCCCCc1ccc(O)cc1`, the AC50 in the experiment with SERPINA7 (gene 6906) was 18.5 µM (active).
Take `CC(C)(C)c1ccccc1OP(=O)(Oc1ccccc1)Oc1ccccc1`: the outcome in experiment [13] and in experiment [12] was inactive.
For the compound `O=S1(=O)OCC2C(CO1)C1(Cl)C(Cl)=C(Cl)C2(Cl)C1(Cl)Cl` (centres undefined), the result in experiment [12] was inactive.
In the case of `O=C(O)C(F)(F)OC(F)(F)C(F)(F)OC(F)(F)C(=O)O`, the result in experiment [10], in experiment [11], in [1], in [2], in experiment [3] and in experiment [4] was inactive. In addition, the compound was classed as inactive in [5], in experiment [6], in experiment [7], in [8] and in experiment [9].
Regarding `CO/N=C(/C(=O)OC)c1ccccc1COc1ccccc1C`, in experiment [12], the compound was classed as inactive. Further, the AC50 in [10] is 31.4 µM (active); in experiment [11], 28.7 µM (active); in the experiment on SERPINA7 (gene 6906), 34.2 µM (active).
Turning to `FC(F)(F)C(F)(C(F)(F)F)C(F)(F)C(F)(F)CC1CO1` (centres undefined), the outcome in experiment [10], in experiment [11], in experiment [1], in experiment [2], in experiment [3] and in experiment [4] was inactive. In addition, the result in experiment [5], in experiment [6], in experiment [7], in experiment [8] and in experiment [9] was inactive.

Values taken from PubChem BioAssay (EPA / NIEHS).
